Each structure is given as a SMILES string.

In this test the test system is HepG2. Kind of test: GSK_TCMDC: Percent inhibition of human HepG2 cell line. Test compounds present at 10uM. The test is classed as functional.
Usually Inhibition stands for the percentage by which the read-out fell short of the control. Low values mean little suppression, high ones strong suppression. Take `COc1ccc(NC(=O)Nc2nc3ccccc3s2)cc1N1CCN(C)CC1`: the Inhibition was determined as 6%. Compound `CCOc1c(CNCCCNc2nc3ccccc3[nH]2)cc(I)cc1OC.Cl` gave an Inhibition of 42%. As to `Oc1ccc2ncnc(Nc3ccc(OCc4cccc(F)c4)c(Cl)c3)c2c1`, the Inhibition worked out at 24%. Take `CC(C)COc1ccc(Cl)cc1Cc1ccc(-c2nc3ccc(Br)cc3[nH]2)o1.Cl`: the Inhibition was 19%. `COc1cc(C(=O)N2CCOC(CCN3CCC4c5ccccc5CC43)(c3ccc(Cl)c(Cl)c3)C2)cc(OC)c1OC` (stereo not given) came in with an Inhibition of 32%. For the compound `CCOc1ccccc1CNc1nccc(NCCc2cn(C)c3ccccc23)n1`, the Inhibition was 27%. Consider `CCCn1cnc2cc(C(=O)Nc3ccc(-c4cccc(CN(C)C)c4)cc3)ccc2c1=O`, for which the Inhibition is given as 26%.

`N#Cc1ccc(N/C(=N\c2ccccc2Cl)NC2CCN(Cc3ccccc3)CC2)c(O)c1` yielded an Inhibition of 31%. Turning to `COC(=O)c1cccc(CNCc2cccc(-c3ccc(-c4nc5ccccc5[nH]4)cc3)c2)c1.O=C(O)C(F)(F)F`, the Inhibition is 0%.

Compound `CN(C)CCCn1c(N)c(-c2nc3ccccc3[nH]2)c2nc(C#N)c(C#N)nc21` showed an Inhibition of 100%. `COc1ccccc1C1CCN(C2CCC(NC(=O)c3cc4ccccc4[nH]3)CC2)CC1` (stereo not given): the Inhibition worked out at 49%. For the compound `CC(=O)c1nccc(C)c1N`, the Inhibition is 10%.

Turning to `CCn1c(-c2nonc2N)nc2c(-c3cccc(NC(=O)Nc4cccc(OC)c4)c3)ncc(OCCCN)c21.O=C(O)C(F)(F)F`, the Inhibition is 1%. Compound `Cc1cc(NC(=O)Nc2ccc(Oc3ccccc3)cc2)c2ccccc2n1` yielded an Inhibition of 2%.

Compound `CCOC(=O)CNC(=O)N(CCN(Cc1ccccc1)C(=O)NCC(=O)OCC)Cc1ccccc1` gave an Inhibition of 9%.
